# Results: the supplement of paper PMC10515830
# Structures can show the parent of a compound that is named as a salt.
# Tests used:
# Conditions in all cases: 10 µM; exposure time 6 h
# [1] = tested on: Danio rerio larvae (5 dpf); assay: difference in excitability vs DMSO (percentage points); higher = more excitable than DMSO
# In short: (§1)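 Library compounds were tested at 10 µM final in 100 µL egg water on wild-type 5 dpf zebrafish larvae in 96-well plates for 6 h, with 48 larvae per compound. After 3 h, plates at 28.5 ℃ were imaged every 6 s during a 3-h run of moving lines and 100 ms, 400Hz tones. Behaviours were quantified by Z-LaP Tracker and reported as the compound mean less the vehicle control mean, in percentage points.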
# [2] = tested on: Danio rerio larvae (5 dpf); assay: difference in startle response vs DMSO (percentage points); higher = stronger startle than DMSO
# In short: as §1
# [3] = tested on: Danio rerio larvae (5 dpf); assay: difference in activity during first hour vs DMSO (percentage points); higher = more activity than DMSO
# In short: as §1
# [4] = tested on: Danio rerio larvae (5 dpf); assay: difference in habituation to acoustic stimuli vs DMSO (percentage points); higher = more habituation than DMSO
# In short: as §1
# [5] = tested on: Danio rerio larvae (5 dpf); assay: difference in combined optomotor response to red, green and blue moving lines vs DMSO (percentage points); higher = stronger optomotor response than DMSO
# In short: as §1
SMILES,difference in excitability [1],difference in startle response [2],difference in activity during first hour [3],difference in habituation to acoustic stimuli [4],difference [5]
C[N+](C)(C)CC=O [Betaine Aldehyde (chloride)],7.5,1.56,10.1,-0.929,4.79
OB1OCc2cc(F)ccc21,13.7,-1.36,-11.7,2.38,4.85
COc1cc2c(cc1Cc1cccc(Cl)c1F)c(=O)c(C(=O)O)cn2[C@H](CO)C(C)C [Elvitegravir],4.89,-9.84,6.05,0.943,-4.56
CC1(C)S[C@@H]2[C@H](NC(=O)[C@H](N)c3ccccc3)C(=O)N2[C@H]1C(=O)O [Ampicillin (sodium salt)],2.42,0.739,-2.5,-4.92,-2.47
CN1CCC(=C2c3ccccc3C=Cc3ccccc32)CC1 [Cyproheptadine (hydrochloride hydrate)],6.61,-4.47,-3.08,-11.2,-16.4
O=c1[nH]c(=O)n([C@H]2C[C@H](O)[C@@H](CO)O2)cc1C(F)(F)F [Trifluorothymidine],-0.163,-3.06,5.45,-4.69,1.93
CCc1c2c(nc3ccc(OC(=O)N4CCC(N5CCCCC5)CC4)cc13)-c1cc3c(c(=O)n1C2)COC(=O)[C@]3(O)CC [Irinotecan (hydrochloride hydrate)],13.5,-2.28,0.361,2.44,2.92
Nc1nc(N)c2nc(-c3ccccc3)c(N)nc2n1 [Triamterene],-0.938,5.79,11.3,-2.13,6.72
CC(C)(O/N=C(\C(=O)N[C@@H]1C(=O)N2C(C(=O)[O-])=C(C[n+]3ccccc3)CS[C@H]12)c1csc(N)n1)C(=O)O [Ceftazidime (hydrate)],-0.0444,0.0878,3.86,0.293,4.55
CN(C)[C@@H]1C(O)=C(C(N)=O)C(=O)[C@@]2(O)C(O)=C3C(=O)c4c(O)cccc4[C@@](C)(O)[C@H]3[C@H](O)[C@@H]12 [Oxytetracycline],-1.74,-1.21,20.6,5.81,-0.914
Nc1ccc(S(N)(=O)=O)cc1 [Sulfanilamide],11.8,-3.25,6.97,-1.65,3.13
CNC(=C[N+](=O)[O-])NCCSCc1csc(CN(C)C)n1 [Nizatidine],-3.87,-1.69,7.71,2.96,2.72
Cc1ncc([N+](=O)[O-])n1CCO [Metronidazole],5.42,1.25,-3.64,-2.4,7.32
OC(Cn1cncn1)(Cn1cncn1)c1ccc(F)cc1F [Fluconazole],-1.01,-5.1,-3.04,-5.58,3.09
CN1C2CCCC1CC(NC(=O)c1nn(C)c3ccccc13)C2 (stereo not given) [Granisetron (hydrochloride)],5.31,0.419,15,0.641,7.51
CCCCCCCCCC(=O)N[C@@H](Cc1c[nH]c2ccccc12)C(=O)N[C@H](CC(N)=O)C(=O)N[C@@H](CC(=O)O)C(=O)N[C@@H]1C(=O)NCC(=O)N[C@@H](CCCN)C(=O)N[C@@H](CC(=O)O)C(=O)N[C@H](C)C(=O)N[C@@H](CC(=O)O)C(=O)NCC(=O)N[C@H](CO)C(=O)N[C@@H]([C@H](C)CC(=O)O)C(=O)N[C@@H](CC(=O)c2ccccc2N)C(=O)O[C@@H]1C [Daptomycin],12,1.46,7.99,-6.5,6.83
Clc1ccc(COC(Cn2ccnc2)c2ccc(Cl)cc2Cl)c(Cl)c1 (stereo not given) [Miconazole (nitrate)],9.53,-10.9,-23.5,-11.4,-18.4
CCN1CCN(C(=O)N[C@@H](C(=O)N[C@@H]2C(=O)N3[C@@H]2SC(C)(C)[C@@H]3C(=O)O)c2ccccc2)C(=O)C1=O [Piperacillin (sodium salt)],2.92,2.6,14.2,-3.02,5.57
CC[C@@H]1/C=C(\C)C[C@H](C)C[C@H](OC)[C@H]2O[C@@](O)(C(=O)C(=O)N3CCCC[C@H]3C(=O)O[C@H](/C(C)=C/[C@@H]3CC[C@H](Cl)[C@H](OC)C3)[C@H](C)[C@@H](O)CC1=O)[C@H](C)C[C@@H]2OC [Pimecrolimus],12,-9.07,23,-1.18,-12.6
Cc1nc(-c2ccc(OCC(C)C)c(C#N)c2)sc1C(=O)O [Febuxostat],-0.635,0.974,-3.02,3.9,5.26
C[C@@H](O)[C@@H]1NC(=O)[C@H](CCCCN)NC(=O)[C@@H](Cc2c[nH]c3ccccc23)NC(=O)[C@H](Cc2ccccc2)NC(=O)[C@@H](NC(=O)[C@H](N)Cc2ccccc2)CSSC[C@@H](C(=O)N[C@H](CO)[C@@H](C)O)NC1=O [Octreotide (acetate)],11.3,-0.00387,-5.09,-0.654,0.73
CCCCC[C@H](O)/C=C/[C@@H]1[C@H]2C/C(=C/CCCC(=O)O)O[C@H]2C[C@H]1O [Prostaglandin I2 (sodium salt)],0.101,3.79,11.9,1.5,4.02
CCOC(=O)[C@H](CCc1ccccc1)N[C@@H](C)C(=O)N1[C@H](C(=O)O)C[C@H]2CCCC[C@@H]21 [Trandolapril],-2.52,-0.34,2.67,-0.88,6.04
COc1ccc(-c2ccc3cc(C(=O)O)ccc3c2)cc1C12CC3CC(CC(C3)C1)C2 [Adapalene],-8.45,3.9,-0.172,-5,3.86

SMILES,difference in excitability [1],difference in startle response [2],difference in activity during first hour [3],difference in habituation to acoustic stimuli [4],difference [5]
COc1cc2nc(N3CCN(C(=O)C4CCCO4)CC3)nc(N)c2cc1OC (stereo not given) [Terazosin (hydrochloride)],18.5,10.8,-10.2,1.1,13.9
Nc1nc2[nH]cc(CCc3ccc(C(=O)N[C@@H](CCC(=O)O)C(=O)O)cc3)c2c(=O)[nH]1 [Pemetrexed (sodium salt hydrate)],7.7,-0.109,-1.67,4.63,5.29
CC1=C(C/C=C(\C)CCC[C@H](C)CCC[C@H](C)CCCC(C)C)C(=O)c2ccccc2C1=O [Vitamin K1],-4.97,1.27,12.1,-1.08,6.58
Cc1ccc(=O)n(-c2ccccc2)c1 [Pirfenidone],-2.03,3.37,0.0618,2.62,8.23
CC(C)(O)CNc1nc(Nc2ccnc(C(F)(F)F)c2)nc(-c2cccc(C(F)(F)F)n2)n1 [Enasidenib],15.7,-3.05,12.8,-6.3,2.71
O=C1[C@H](CC[C@H](O)c2ccc(F)cc2)[C@@H](c2ccc(O)cc2)N1c1ccc(F)cc1 [Ezetimibe],3.43,3.17,-1.12,-7.52,7.17
COc1ccc(CCN(C)CCCC(C#N)(c2ccc(OC)c(OC)c2)C(C)C)cc1OC (stereo not given) [Verapamil (hydrochloride)],7.52,-8.68,-17.7,-4.3,-6.45
COc1ccc(S(=O)(=O)Nc2ccccc2CN(C)C/C=C/c2ccc(Cl)cc2)cc1 [KN-92 (hydrochloride)],7.68,-0.787,-17.8,-4.48,-1.81
CNCC(=O)OCc1cccnc1N(C)C(=O)OC(C)[n+]1cnn(C[C@](O)(c2cc(F)ccc2F)[C@@H](C)c2nc(-c3ccc(C#N)cc3)cs2)c1 (stereo not given in full) [Isavuconazonium (sulfate)],28.4,4.1,-13.1,-2.82,-5.6
Nc1nc(=O)c2c([nH]1)NC[C@H](CNc1ccc(C(=O)N[C@@H](CCC(=O)O)C(=O)O)cc1)N2C=O [L-Folinic Acid (calcium salt)],-3.02,-0.777,-9.87,-0.456,-0.774
CC(=O)N[C@@H](CS)C(=O)O [N-acetyl-L-Cysteine],-2.2,3.63,14.1,-5.17,-0.176
CCOC(=O)C1=C[C@@H](OC(CC)CC)[C@H](NC(C)=O)[C@@H](N)C1 [Oseltamivir (phosphate)],1.51,3.38,8.28,-5.42,3.62
Cc1ccsc1C(=CCCN1CCC[C@@H](C(=O)O)C1)c1sccc1C [Tiagabine (hydrochloride)],6.86,2.66,17.9,5.1,-1.64
NC(=O)Cc1cccc(C(=O)c2ccccc2)c1N [Nepafenac],9.24,1.72,-6.03,4.01,-4.77
C=CC(=O)N1CCC[C@@H](n2nc(-c3ccc(Oc4ccccc4)cc3)c3c(N)ncnc32)C1 [Ibrutinib],14.1,0.877,-6.73,-6.76,9.38
CC/C(=C(\c1ccccc1)c1ccc(OCCN(C)C)cc1)c1ccccc1 [Tamoxifen (citrate)],-1.02,-2.65,14.8,-2.18,-15.8
O=C(O)c1cc(/N=N/c2ccc(S(=O)(=O)Nc3ccccn3)cc2)ccc1O [Sulfasalazine],11.1,2.87,12.9,-2.35,4.25
CC(=O)O[C@H]1CC[C@@]2(C)C(=CC[C@@H]3[C@@H]2CC[C@]2(C)C(c4cccnc4)=CC[C@@H]32)C1 [Abiraterone Acetate],9.1,-1.78,-2.76,-1.15,2.44
C#CCC(Cc1cnc2nc(N)nc(N)c2n1)c1ccc(C(=O)N[C@@H](CCC(=O)O)C(=O)O)cc1 (stereo not given in full) [Pralatrexate],7.8,7.47,0.4,4.28,4.2
CC(C)OC(=O)CCC/C=C\C[C@@H]1[C@@H](/C=C/[C@@H](O)COc2cccc(C(F)(F)F)c2)[C@H](O)C[C@@H]1O [Fluprostenol isopropyl ester],7.89,-1.38,5.82,8.61,7.99
CN1CCc2cccc3c2[C@H]1Cc1ccc(O)c(O)c1-3 [(-)-Apomorphine (hydrochloride hydrate)],19.8,-2.6,-20.1,-5.47,-13
CN1CCC[C@H]1c1cccnc1 (racemic) [(±)-Nicotine],9.04,-8.45,50,-10.6,-14.9
O=C(c1ccc(F)c(F)c1Nc1ccc(I)cc1F)N1CC(O)([C@@H]2CCCCN2)C1 [Cobimetinib],22.7,-2.69,0.0371,0.214,2.37
